Assay outcomes: PubChem, National Center for Advancing Translational Sciences (NCATS)
Giardia kill – kills Giardia lamblia | Giardia lamblia trophozoite viability | AID 540267 | 0.15% of 340,000 active | activity change, % at 7.66 µM, hits read low; in the data active = activity change below about -80%; inconclusive = between about -30% and that limit;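 also: parasites exposed to compound for two days anaerobically before the ATP read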
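Killing of trophozoites was scored by loss of ATP luminescence after a 48 hrs anaerobic exposure to compounds at 37 deg C, using 100 cells per well.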
GALK inhibitor – inhibitors of human galactokinase; Potency, µM (titrated, usually from 57.5 µM), for inactives: top-dose activity change, negative = inhibition, usual class: inhibitors; P51570; Purified GALK, Kinase-Glo residual ATP luminescence; 0.007% of 270,000 active; also: potency is read from the fitted curve at half-maximal effect
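Luminescence from leftover ATP (Ultra-Glo luciferase/luciferin) served as read-out after a 1 h room-temperature reaction of 5 nM GALK with 35 uM ATP and 100 uM galactose.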
TrxR1 inh – inhibitors of rat thioredoxin reductase 1; O89049; recombinant rTrxR1, NADPH fluorescence consumption, selenite substrate; Potency, µM (doses to about 114 µM), without a hit: at the highest dose activity change, negative = inhibition, actives largely listed as inhibitors; 1% of 390,000 active; AID 588453; also: potency is read from the fitted curve at half-maximal effect; nearly all actives have a fitted effect of over 65% in size
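Rat TrxR1 (90 nM in the dispensed reagent) was pre-reduced with 400 uM NADPH for 5 min at room temperature, then incubated with compound for 15 min. After 400 uM selenite was added, NADPH fluorescence (Ex 340/Em 450 nm) was followed for 8 min.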
FBPA coupling cs – coupling enzyme interference in Giardia aldolase counter-screen | activity change, negative = inhibition, % at 58.2 µM, hits read low | coupling enzyme system counterscreen, AmpLite Red fluorescence | 0.67% of 290,000 active | AID 2472; in the data active = activity change below about -30%
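First, compound is pin-transferred into glyceraldehyde-3-phosphate coupling-enzyme reagent at 57.5 uM final and held 10 min at RT. Next, substrate, coupling system and AmpLite Red are added. After 20 min RT, fluorescence (525/598 nm) is read.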
PI4K2A block – PI4K2A (human) kinase inhibition; AID 1346378; purified PI4K2A, ADP-Glo luminescence, 1 h; stronger effect = lower value; 0.13% of 420,000 active; Q9BTU6; activity change, negative = inhibition, % at 76.9 µM; in the data active = activity change below about -50%; inconclusive = mostly about -30% to -49%;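 also: -100% = wells without enzyme as full effect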
Target sequence (Q9BTU6 whole entry, looked up): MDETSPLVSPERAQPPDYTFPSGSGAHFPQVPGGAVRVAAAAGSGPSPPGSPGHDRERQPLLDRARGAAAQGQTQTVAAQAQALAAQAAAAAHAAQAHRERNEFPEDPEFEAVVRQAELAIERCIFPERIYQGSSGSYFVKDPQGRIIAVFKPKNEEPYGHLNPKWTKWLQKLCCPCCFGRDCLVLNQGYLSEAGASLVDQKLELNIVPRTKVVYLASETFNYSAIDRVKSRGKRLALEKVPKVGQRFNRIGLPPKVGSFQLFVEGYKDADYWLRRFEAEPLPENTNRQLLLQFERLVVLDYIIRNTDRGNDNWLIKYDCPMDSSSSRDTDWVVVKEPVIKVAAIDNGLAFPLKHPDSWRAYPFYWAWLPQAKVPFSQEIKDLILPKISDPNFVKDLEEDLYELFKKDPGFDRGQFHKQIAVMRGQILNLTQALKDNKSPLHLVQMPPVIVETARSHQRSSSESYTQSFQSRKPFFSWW
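Compounds are screened against recombinant PI4K2A using PI as substrate and ATP, the latter dispensed at 300 microM. Reactions run one hour at ambient temperature before ADP-Glo detection; full inhibition defined by wells lacking enzyme.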
TrxR1 substrate – rat thioredoxin reductase 1 substrate activity; O89049; purified TrxR1 substrate turnover, NADPH consumption readout; Potency, µM (series often up to 114 µM), inactives show at the highest dose activity change, negative = substrate turnover; 0.01% of 390,000 active; AID 588456; also: potency is read from the fitted curve at half-maximal effect; nearly all actives have a fitted effect of over 50% in size
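Rat TrxR1, dispensed at 90 nM, was prereduced with 400 uM NADPH (final) for 5 min at ~22 deg C, then incubated with compound 15 min before 400 uM selenite. A first-read NADPH fluorescence drop versus no-compound background flagged substrates.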
* = called active by the depositor; i = inactive; ? = inconclusive; · = no result shown; [ ] = another dose, or the depositor's remark. Shown are actives, neighbours in structure and some others; about 1.5% of the full set was active somewhere. Unless noted, calls follow the shape of the dose curve; as a rule, active = well fitted curve in the direction sought with a large enough effect; inconclusive = small, poorly fitted or top-dose-only effect, or another doubt; inactive = no such curve, though single readings can be large; an effect the other way counts as inactive or inconclusive. Unless noted, % is scaled to controls: 0 for no effect and ±100 for the full control effect.

SMILES	Giardia kill	GALK inhibitor	TrxR1 inh	FBPA coupling cs	PI4K2A block	TrxR1 substrate
COc1cc(Cl)c(C)cc1NC(=O)CCCN1C(=O)C(c2ccccc2)Oc2cccnc21 (centres undefined)	·	·	19%	·	5	-6%
COC(=O)c1ccc(/C=C/c2c(-c3ccc(OC)cc3)oc3ccccc23)cc1	18	·	33%	0	-4	82%
CC(NC(=O)c1cnn2c1NC(=C1CC1)C=C2C(F)F)c1ccncc1 (centres undefined)	·	·	1%	·	·	21%
COC(=O)Cc1c(C)c2ccc3c(c2oc1=O)CN(Cc1ccc(C)cc1)CO3	·	·	35µM*	·	2	i
CC(OC(=O)c1cccc(S(=O)(=O)N2CCN(C)CC2)c1)C(=O)Nc1ccc(C(N)=O)cc1 (centres undefined)	24	·	11%	·	-7	4%
O=C(CSc1ccc(Cl)cc1)c1ccco1	-3	7%	45µM*	-2	-8	6%
COC(=O)c1ccc(NC(C)=O)cc1OC	·	·	·	·	1	·
N#C/C(=C\c1cccc(Br)c1)C(=O)N1CCCCC1	-6	-6%	14µM*	1	35	5%
O=C1CN(S(=O)(=O)c2cc(Br)ccc2Br)CCN1	-7	·	13%	·	-3	1%
CCOc1ccc(N2C(=O)CC(NCC#N)C2=O)cc1 (centres undefined)	-4	4%	22µM*	0	7	3%
COCCNC(=O)c1cc2cc3ccc(OC)cc3nc2o1	18	-5%	71µM*	1	-4	868%
CN=c1c([N+](=O)[O-])nn(-c2ccc3c(c2)OCCO3)n1O	?	8%	9%	-12	3	-2%
Cc1ccc(-c2ccccc2NC(=O)CCl)o1	-16	·	-82%	-50*	4	8%[57.1 µM]
O=C(N/N=C/c1ccc(N2CCOCC2)o1)c1cccc([N+](=O)[O-])c1	5	·	3.2µM*	-44*	-5	-11%
C[C@@H]1CN([C@H](C)CO)C(=O)c2cc(NC(=O)c3ccncc3)ccc2O[C@@H]1CN(C)C(=O)Nc1ccccc1	-9	·	71µM*	·	-4	1%
Nc1nnc2c(n1)CCCC2	-3	-3%	?	-30*	-16	7%
CCOC(=O)c1ccc(O)c(O)c1	·	·	·	·	-1	·
O=C(CSc1nnc(-c2ccco2)c(-c2ccco2)n1)Nc1ccccc1	-6	3%	5µM*	-30*	-25	-13%
O=[N+]([O-])c1ccc(C2CCCC/C2=N/OCc2ccccc2F)c([N+](=O)[O-])c1 (centres undefined)	12	-1%	9%[57.1 µM]	0	-1	8%[57.1 µM]
CC[C@@H]([C@H](C)O)n1ncn(-c2ccc(N3CCN(c4ccc(OC[C@@H]5CO[C@@](Cn6cncn6)(c6ccc(F)cc6F)C5)cc4)CC3)cc2)c1=O	·	·	·	·	-4	·
O=c1[nH]cc(C#Cc2ccccc2)c2ncncc12	16	·	-2%	·	·	-1%
COc1ccc(N2C(=O)CS/C2=C\[N+](=O)[O-])cc1	-2	-1%	-32%	-6	1	-15%
CC(NC(=O)/C(C#N)=C/c1ccco1)c1ccccc1 (centres undefined)	-3	0%	2%	0	-1	-12%
COC(=O)c1cc(S(=O)(=O)N2CCOCC2)c(Cl)cc1N1CCOCC1	-13	-3%	-19%	5	3	-13%
C=CC(=O)N1C/C(=C/c2ccc(F)cc2)C(=O)/C(=C\c2ccc(F)cc2)C1	5	·	25µM*	·	-13	-8%
SMILES	Giardia kill	GALK inhibitor	TrxR1 inh	FBPA coupling cs	PI4K2A block	TrxR1 substrate
O=C(CCN1CCCCC1)c1ccccc1	7	0%	?	-1	-2	10%[2.29 µM]
COc1ccc(-c2noc(C3CCCN(C(=O)Nc4ccc5c(c4)OCO5)C3)n2)cc1 (centres undefined)	·	·	·	·	-2	·
Clc1nc(CN2CCCCC2)nc2sc3c(c12)CCCC3	17	3%	4µM*	2	-2	11%
CN(C)C=Nc1ccc2nc3c(cc2c1)[nH]c1ccccc13	-89*	·	17%	-11	-2	40%
COc1cc(C=C2C(=O)C=CC2=O)ccc1O	·	·	·	·	-56*	·
C=C1C=CS(=O)(=O)N(C(CC(C)C)C(=O)OC)C1 (centres undefined)	10	·	11µM*	-3	·	-2%
O=C(O)CCc1cccc2ccccc12	·	·	-33%	·	·	4%
O=C1C(=O)N(CCN2CCOCC2)C(c2ccccn2)/C1=C(/O)c1ccccc1 (centres undefined)	9	-1%	18µM*	-24	1	-5%
O=C(NC(=S)NCc1ccccc1)c1ccc(Br)cc1	-7	·	-58%	·	2	-14%[57.1 µM]
COc1ccc(/C=N/NC(=O)c2nn(-c3ccc(Cl)cc3)c(=O)c3c(N)scc23)cc1	-1	-3%	-2%	-26	?	-6%
Cc1ccc(NCC(=O)N/N=C\c2ccc([N+](=O)[O-])o2)cc1	-106*	6%	?	0	-1	5%
Cc1cc(C)c(S(=O)(=O)/N=C2\C=CC(=O)C(Cl)=C2)c(C)c1	-13	1%	18µM*	-30	-6	5%
Cc1ccc(C(=O)N/N=C/c2ccc([N+](=O)[O-])s2)cc1	-93*	1%	26%	·	-4	14%
CCOc1ccccc1NC(=O)CSc1ccc(-c2ccco2)nn1	26	-3%	35µM*	·	-6	-3%
Cc1cccc(N2CCN(C(=S)Nc3ccc4nc(N5CCN(C)CC5)cc(C)c4c3)CC2C)c1 (centres undefined)	-89*	-1%	5%	-1	1	5%
COC(=O)c1cc(-c2cc3ccccc3o2)c(=O)n2c1CCC2	·	·	·	·	-3	·
O=C(Nc1ccc2cccnc2c1)c1ccc(Br)cc1	-21	-1%	36%	-3	-3	2%
Cc1ccc(NCC(=O)N/N=C/c2ccc(C(=O)O)cc2)cc1	22	-2%	9%	-16	-1	0%
S=C(Nc1ccc2cn[nH]c2c1)Nc1ccc(Cl)cc1Cl	-21	-1%	-13%[57.1 µM]	-10	-7	2%
CC(CC1c2ccccc2CCc2ccccc21)CN(C)C (centres undefined)	·	·	·	·	0	·
Cc1ccc(/C=C/C(=O)Nc2cccc3cccnc23)o1	24	0%	50µM*	-6	-4	-7%
CCOc1ccccc1C1CC(=O)NC(SCC)=C1C#N (centres undefined)	-1	0%	7%	2	2	-3%
O=C(O)Cc1c(Cl)ccc(Cl)c1Cl	·	·	·	4	·	·
Cc1ccc(C(=O)NC(=O)OCCn2c(C)cnc2[N+](=O)[O-])cc1	-88*	2%	9%[57.1 µM]	0	0	-1%[57.1 µM]
CC(C)OC(=O)OCOP(=O)(CO[C@H](C)Cn1cnc2c(N)ncnc21)OCOC(=O)OC(C)C	·	·	·	·	-1	·
Cc1cc(C(F)(F)F)c(C#N)c(N2CCOCC2)n1	-12	-1%	10%	-1	-3	6%[57.1 µM]
O=C(/C=C/c1ccco1)NC(=S)Nc1ccc(N2CCCC2)cc1	-3	0%	50µM*	-8	-12	-18%
